Values joined by “and” are separate entries in the source; they are usually repeats but may differ in a detail not shown here. Identical values can stand only once. About 2,000 (36%) of roughly 5,500 compounds were called active. Roughly 18% stayed inconclusive and do not appear here. Cut-off read from the data, not from the text of the source: active = normalized growth mostly below about 0.91 (no sharp cut-off); inconclusive = no clear call, values can overlap the other calls; inactive = mostly above about 0.92. The list shows a part of the results.
Assay: chemical genetic growth profiling, strain panel (AID 1159580);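 note: tested at 20 µM; growth read once vehicle control cultures reached saturation at 30 °C; 1 = growth at the plate median or of vehicle wells; lower values mean less growth of the strain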
Conditions: S. cerevisiae deletion strains, growth OD

Measured: normalized growth

CC(CCC(=O)O)[C@H]1CCC2C3CC[C@@H]4C[C@H](O)CC[C@]4(C)C3C[C@H](O)[C@@]21C (some centres not stated)
inactive: locus YAL013W, strain DEP1, hits give low values 1.01 | locus YAL021C, strain ccr4, hits give low values 1.02 | locus YAL026C, strain drs2, hits give low values 0.98 | locus YAL030W, strain snc1, hits give low values 1.01 | locus YBL061C, strain skt5, hits give low values 0.983 | locus YBR009C, strain hhf1, hits give low values 1.03 | locus YBR021W, strain FUR4, hits give low values 1.04 | locus YBR023C, strain chs3, hits give low values 0.962 | locus YBR171W, strain sec66, hits give low values 0.989 | locus YBR229C, strain ROT2, hits give low values 0.987 | locus YBR231C, strain swc5, hits give low values 1.02 | locus YBR279W, strain paf1, hits give low values 0.99 | locus YCL011C, strain gbp2, hits give low values 0.974 | locus YCL016C, strain dcc1, hits give low values 0.948 | locus YCL029C, strain bik1, hits give low values 0.977 | locus YCL069W, strain vba3, hits give low values 0.972 | locus YCR088W, strain abp1, hits give low values 0.997 | locus YDL005C, strain med2, hits give low values 0.987 | locus YDL035C, strain GPR1, hits give low values 0.998 | locus YDL040C, strain nat1, hits give low values 0.993 | locus YDL074C, strain BRE1, hits give low values 1 | locus YDL101C, strain DUN1, hits give low values 1.01 | locus YDL185W, strain tfp1, hits give low values 1.02 | locus YDL192W, strain arf1, hits give low values 1 | locus YDR001C, strain nth1, hits give low values 0.984 | locus YDR069C, strain doa4, hits give low values 1.01 | locus YDR101C, strain arx1, hits give low values 1.01 | locus YDR137W, strain rgp1, hits give low values 0.894 | locus YDR150W, strain NUM1, hits give low values 1.01 | locus YDR159W, strain sac3, hits give low values 0.963 | locus YDR162C, strain NBP2, hits give low values 0.998 | locus YDR195W, strain ref2 1.01 | locus YDR297W, strain sur2, hits give low values 1 | locus YDR318W, strain mcm21, hits give low values 0.981 | locus YDR334W, strain swr1, hits give low values 0.98 | locus YDR335W, strain msn5, hits give low values 0.982 | locus YDR388W, hits give low values 0.996 | locus YDR392W, strain spt3, hits give low values 0.884 | locus YDR502C, strain sam2, hits give low values 1.02 | locus YEL003W, strain gim4, hits give low values 1.03 | locus YEL037C, strain rad23, hits give low values 0.979 | locus YEL061C, strain CIN8 (second series), hits give low values 1.01 | locus YEL061C, strain CIN8, hits give low values 1.01 | locus YER015W, strain faa2, hits give low values 1 | locus YER016W, strain bim1, hits give low values 0.975 | locus YER110C, hits give low values 0.982 | locus YER111C, strain swi4, hits give low values 1 | locus YER155C, strain BEM2 (second series), hits give low values 1.06 | locus YER155C, strain BEM2, hits give low values 1.03 | locus YER167W, strain BCK2, hits give low values 1.01 | locus YFR010W, strain ubp6, hits give low values 1.02 | locus YGL078C, strain dbp3, hits give low values 1.02 | locus YGL086W, strain mad1, hits give low values 1.02 | locus YGL167C, strain pmr1, hits give low values 0.999 | locus YGL173C, strain kem1, hits give low values 0.992 | locus YGL227W, strain vid30, hits give low values 1.01 | locus YGL240W, strain doc1, hits give low values 1.01 | locus YGL248W, strain PDE1, hits give low values 1.03 | locus YGL253W, strain hxk2, hits give low values 0.955 | locus YGR078C, strain PAC10, hits give low values 1.08 | locus YGR135W, strain pre9, hits give low values 1.04 | locus YHR013C, strain ard1, hits give low values 0.948 | locus YHR027C, strain rpn1, hits give low values 1 | locus YHR030C, strain SLT2, hits give low values 1.01 and 1.04 | locus YHR079C, strain IRE1 (second series), hits give low values 0.981 | locus YHR079C, strain IRE1, hits give low values 1.05 | locus YHR094C, strain hxt1, hits give low values 0.991 | locus YHR129C, strain ARP1, hits give low values 1.02 | locus YHR142W, strain chs7, hits give low values 0.926 | locus YHR200W, strain rpn10, hits give low values 1.02 | locus YIL066C, strain RNR3, hits give low values 0.999 | locus YIL073C, strain SPO22, hits give low values 1.06 | locus YIL125W, strain kgd1, hits give low values 0.988 | locus YIR030C, strain dcg1, hits give low values 1.01 | locus YJL092W, strain hpr5, hits give low values 0.999 | locus YJL095W, strain BCK1 (second series), hits give low values 0.991 | locus YJL095W, strain BCK1, hits give low values 1.04 | locus YJL115W, strain asf1, hits give low values 0.986 | locus YJL129C, strain trk1, hits give low values 0.959 | locus YJL134W, strain LCB3, hits give low values 1.01 | locus YJL154C, strain vps35, hits give low values 1.01 | locus YJL164C, strain tpk1, hits give low values 1 | locus YJL166W, strain qcr8, hits give low values 1.02 | locus YJL168C, strain set2, hits give low values 0.98 | locus YJL187C, strain SWE1 (second series), hits give low values 1.04 | locus YJR043C, strain POL32, hits give low values 1.01 | locus YJR066W, strain TOR1, hits give low values 0.99 | locus YKL009W, strain mrt4, hits give low values 0.942 | locus YKL068W, hits give low values 0.989 | locus YKL085W, strain MDH1 (second series), hits give low values 0.975 | locus YKL085W, strain MDH1, hits give low values 0.975 | locus YKL160W, strain elf1, hits give low values 0.937 | locus YKR001C, strain vps1, hits give low values 1.01 | locus YKR026C, strain gcn3, hits give low values 1 | locus YKR091W, strain srl3, hits give low values 0.988 | locus YLL001W, strain dnm1, hits give low values 1.01 | locus YLL026W, hits give low values 1 | locus YLL041C, strain sdh2, hits give low values 0.994 | locus YLR027C, strain aat2, hits give low values 0.991 | locus YLR039C, strain RIC1, hits give low values 0.941 | locus YLR058C, strain SHM2, hits give low values 1.01 | locus YLR102C, strain apc9, hits give low values 0.987 | locus YLR113W, strain HOG1, hits give low values 0.951 | locus YLR221C, strain rsa3, hits give low values 1.03 | locus YLR258W, strain gsy2, hits give low values 0.963 | locus YLR262C, strain YPT6 (second series), hits give low values 0.935 | locus YLR262C, strain YPT6, hits give low values 0.925 | locus YLR268W, strain sec22, hits give low values 0.989 | locus YLR320W, strain mms22, hits give low values 0.998 | locus YLR330W, strain CHS5, hits give low values 1.01 | locus YLR342W, strain FKS1 (second series), hits give low values 0.983 | locus YLR342W, strain FKS1, hits give low values 0.987 | locus YLR357W, strain rsc2, hits give low values 1.01 | locus YLR370C, strain arc18, hits give low values 0.972 | locus YLR371W, strain rom2, hits give low values 0.985 | locus YLR384C, strain iki3, hits give low values 0.992 | locus YLR418C, strain cdc73, hits give low values 1.03 | locus YML016C, strain PPZ1, hits give low values 1.01 | locus YML032C, strain rad52, hits give low values 1.01 | locus YML120C, strain ndi1, hits give low values 1.01 | locus YML124C, strain tub3, hits give low values 1.01 | locus YMR058W, strain fet3, hits give low values 1 | locus YMR078C, strain ctf18, hits give low values 0.981 | locus YMR125W, strain sto1, hits give low values 0.995 | locus YMR129W, hits give low values 0.98 | locus YMR205C, strain PFK2, hits give low values 0.969 | locus YMR223W, strain ubp8, hits give low values 1.02 | locus YMR231W, strain pep5, hits give low values 0.99 | locus YMR307W, strain GAS1, hits give low values 1.03 | locus YNL067W, strain RPL9B, hits give low values 1.03 | locus YNL071W, strain lat1, hits give low values 0.99 | locus YNL153C, strain GIM3, hits give low values 1.03 | locus YNL183C, strain NPR1, hits give low values 1 | locus YNL209W, strain ssb2, hits give low values 0.994 | locus YNL233W, strain BNI4, hits give low values 1.03 | locus YNL248C, strain rpa49, hits give low values 0.965 | locus YNL250W, strain rad50, hits give low values 1.01 | locus YNL271C, strain bni1, hits give low values 0.974 | locus YNL298W, strain CLA4, hits give low values 0.98 | locus YNL307C, strain MCK1, hits give low values 0.993 | locus YNL322C, strain KRE1 (second series), hits give low values 1 | locus YNL322C, strain KRE1, hits give low values 1.01 | locus YNR049C, strain mso1, hits give low values 0.988 | locus YNR052C, strain pop2, hits give low values 1.03 | locus YOL006C, strain TOP1, hits give low values 1.05 | locus YOL012C, strain htz1 1.39 | locus YOL147C, strain pex11, hits give low values 1 | locus YOR001W, strain rrp6, hits give low values 1.03 | locus YOR061W, strain CKA2, hits give low values 1 | locus YOR069W, strain VPS5, hits give low values 1 | locus YOR070C, strain gyp1, hits give low values 1 | locus YOR080W, strain dia2, hits give low values 0.986 | locus YOR083W, strain WHI5, hits give low values 0.927 | locus YOR106W, strain vam3, hits give low values 0.953 | locus YOR136W, strain idh2, hits give low values 1.02 | locus YOR144C, strain elg1, hits give low values 0.987 | locus YOR184W, strain ser1, hits give low values 0.994 | locus YOR231W, strain MKK1, hits give low values 1.03 | locus YOR265W, strain rbl2, hits give low values 0.997 | locus YOR270C, strain vph1, hits give low values 0.942 | locus YOR290C, strain snf2, hits give low values 0.952 | locus YOR316C, strain cot1, hits give low values 0.995 | locus YPL051W, strain arl3, hits give low values 0.958 | locus YPL078C, strain atp4, hits give low values 0.952 | locus YPL106C, strain sse1, hits give low values 0.985 | locus YPL240C, strain hsp82, hits give low values 0.99 | locus YPL256C, strain CLN2, hits give low values 1.08 | locus YPR119W, strain clb2, hits give low values 0.992 | locus YPR141C, strain kar3, hits give low values 0.992 | locus YPR163C, strain tif3, hits give low values 1 | locus YPR167C, strain met16, hits give low values 0.996 | strain wtn01, hits give low values 1.01

From PubChem BioAssay AID1159580 (chemical genetic matrix, 2015)
